Bioassay records: PubChem, The Scripps Research Institute Molecular Screening Center
An excerpt weighted towards active compounds, which were near 2.4% of everything screened.
CHRM1 PAM: potentiates human M1 receptor response to acetylcholine; P11229; CHO-K1 hM1, Fluo-8 calcium fluorescence, ACh EC20; 0% = ACh EC20, 100% = maximal ACh; activation, % at 3 µM; 0.088% of 360,000 active; AID 588819; in the data active = activation above about 19%, passing the limit was not always enough
Target sequence (P11229 whole entry, looked up): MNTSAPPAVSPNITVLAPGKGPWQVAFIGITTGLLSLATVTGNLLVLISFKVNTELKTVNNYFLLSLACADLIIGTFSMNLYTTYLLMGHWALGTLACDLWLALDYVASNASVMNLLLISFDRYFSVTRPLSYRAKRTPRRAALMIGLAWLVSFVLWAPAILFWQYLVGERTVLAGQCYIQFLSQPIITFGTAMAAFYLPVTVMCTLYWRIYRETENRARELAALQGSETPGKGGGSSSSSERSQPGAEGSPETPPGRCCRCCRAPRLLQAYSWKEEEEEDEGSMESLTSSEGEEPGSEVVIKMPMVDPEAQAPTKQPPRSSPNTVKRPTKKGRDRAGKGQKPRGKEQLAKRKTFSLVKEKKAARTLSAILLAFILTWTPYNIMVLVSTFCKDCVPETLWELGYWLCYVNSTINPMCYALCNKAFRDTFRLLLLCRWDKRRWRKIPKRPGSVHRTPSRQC
M1 ag: agonists of human M1 muscarinic receptor; P11229; activation, % at 3 µM; CHO-K1 hM1, Fluo-8 calcium fluorescence, agonist mode; 0% DMSO, 100% acetylcholine EC100; 0.33% of 360,000 active;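 active = activation above the run's mean compound activation plus 3 SD, cut at about 16% in these data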;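 note: peak over basal fluorescence ratio within a 140 s kinetic read after compound addition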
CHO-K1 Ca antag: counter-screen for M1 antagonists: effect in parental CHO-K1 cells | ATP-induced calcium, Fluo-8 fluorescence | inhibition, % at 3 µM | 0.6% of 360,000 active | AID 602250;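 active = inhibition above a per-plate cutoff, the plate's mean sample inhibition plus 3 SD, cut at about 24% in these data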
M1 antag: human CHRM1 antagonism; CHO-K1 hM1, Fluo-8 calcium fluorescence, ACh EC80 antagonist; inhibition, % at 3 µM; 1.3% of 360,000 active; AID 588852; P11229;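 active = percent inhibition above its own plate's cutoff, namely the mean of that plate's compound wells plus 3 SD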;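 note: peak over basal fluorescence ratio during 140 s after agonist addition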
M1 PAM parental: M1 PAM counterscreen hit in parental CHO-K1 cells; ATP EC20, Fluo-8 calcium fluorescence; 0% at ATP EC20, 100% at ATP max; activation, % at 3 µM; 0.02% of 360,000 active; AID 602247;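 active = activation above the run cutoff, the mean activation of all test compounds plus 3 SD, cut at about 40% in these data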;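 note: peak over basal fluorescence ratio in a 140 s read after ATP addition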
CHO-K1 Ca ag: M1 agonist counterscreen hit in parental CHO-K1 cells. Fluo-8 calcium fluorescence; scaled to maximal ATP response, vehicle zero. activation, % at 3 µM. 0.48% of 360,000 active; in the data active = activation above about 15%;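 note: untransfected CHO-K1 host cells lacking M1 receptor as counterscreen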
Large screens that a line does not name were inactive; ! = repeats disagree.

Clc1ccc(C(CCN2CCCC2)Cc2ccccc2)cc1 (stereo not given)	M1 antag 84.2
COc1ccc(N2CCN(CC(O)COC(c3ccc(F)cc3)c3ccc(F)cc3)CC2)cc1 (stereo not given)	M1 antag 39
COc1ccc(C2CC(c3ccccc3)=NN2C(=O)CSc2nnnn2-c2cccc(C)c2)cc1 (stereo not given)	none
COc1cccc(CNS(=O)(=O)c2c(C)nc3sccn3c2=O)c1	none
COc1cc(Cl)c(CN2CCC(CO)(CCOc3ccccc3)CC2)cc1OC	none
O=C(c1cc(N2C(=O)C3C4CCC(C4)C3C2=O)ccc1Cl)N1CCN(c2ccccc2)CC1 (stereo not given)	CHO-K1 Ca ag 22.5
CC1CC(C)CN(C(=O)/C(=C\c2ccccc2)c2ccccc2)C1 (stereo not given)	none
CCc1sc(C(=O)Nc2ncccc2C)cc1C	none
O=C(COc1ccc(Br)cc1CNCCc1ccccc1)NCc1ccccc1	M1 antag 36
O=C(O)c1cccc(-c2ccc(/C=N/Nc3ccc([N+](=O)[O-])cc3)o2)c1	M1 ag 17, CHO-K1 Ca ag 18
CCN(CC1CCCN(CCc2cccc(F)c2)C1)C(=O)c1ccc(CSC)o1 (stereo not given)	M1 antag 61
O=C(NC(=S)Nc1ccc2c(c1)OCCO2)c1cccc(Br)c1	none
CC(C)N1CCCC(C)(C(=O)Nc2ccccc2)C1 (stereo not given)	none
NS(=O)(=O)c1ccc(-n2cccc2C=O)cc1	CHO-K1 Ca ag 18
CN(C)c1ccc(NC(=O)C[n+]2ccccc2)cc1	none
CCSc1nc2c(c(=O)n(C)c(=O)n2C)n1Cc1ccc(Cl)cc1	none
CC1CCCN1CC#CC(O)(c1ccccc1)c1ccccc1 (stereo not given)	M1 antag 100
COc1cccc(-c2cnc(C(O)c3ccc(Cl)c(F)c3)[nH]2)c1 (stereo not given)	none
N#Cc1ccsc1NC(=O)CCN1CCN(C(c2ccccc2)c2ccccc2)CC1	M1 antag 29.8
CCCCCCn1nc(C(=O)OCC(=O)c2c(N)n(C)c(=O)n(C)c2=O)c2ccccc2c1=O	M1 antag 39
COc1ccc(CN2CCC(=O)N([C@H](CO)Cc3ccccc3)CC2)cc1OC	none
Cc1ccccc1NC(=O)c1cccc(N2C(=O)C3C4CC(C(Br)C4Br)C3C2=O)c1 (stereo not given)	none
O=C(NC(NC(=S)Nc1ccccc1)C(Cl)(Cl)Cl)c1cccc(Cl)c1 (stereo not given)	CHO-K1 Ca antag 32, M1 antag 30
CN(CCCNC(=O)c1cccc(N2CCCC2=O)c1)c1ccccc1	M1 antag 30
O=C(COc1ccccc1)Nc1ccc(-c2ccc(N3CCOCC3)nn2)cc1	none
C#Cc1cccc(C(=O)N2CCCC(C(=O)c3ccc(OC)cc3C)C2)c1 (stereo not given)	CHO-K1 Ca antag 25
Cc1ccc(NC(=O)COC(=O)C2CC(=O)N(Cc3ccccc3)C2)cc1S(=O)(=O)N(C)C (stereo not given)	none
O=C(c1ccc2c(c1)OCO2)C1CCCN(Cc2cc(F)ccc2-n2cccn2)C1 (stereo not given)	none
COc1ccc(OC)c(NS(=O)(=O)c2cccc3cccnc23)c1	none
Cn1nc(CC(=O)NCc2ccc(C(F)(F)F)cc2)c2ccccc2c1=O	none
COC(=O)c1ccc(CN2CCC(CO)(CCOc3ccccc3)CC2)cc1	M1 antag 76.8
COc1ccc(S(=O)(=O)Nc2cccc(N(C)S(C)(=O)=O)c2)cc1Br	CHO-K1 Ca ag 16
CSc1nnnn1CCn1nnnc1SC	CHO-K1 Ca antag 36
Clc1ccc(N2O[C@H]3C=C[C@@H]2C3)nc1	none
COc1cccc(/C=C2\CCCCC2=O)c1	none
CCN(CC)CC#CC(C)(C)OC(C)=O	none
Cc1ccc(S(=O)(=O)N2CCC(C(=O)OCCOc3ccccc3)CC2)cc1C	M1 antag 19
CSc1cccc(N2CC(C(=O)Nc3cccc(S(=O)(=O)N4CCCC4)c3)CC2=O)c1 (stereo not given)	none
COC1c2ccccc2C(=O)N1CCc1ccc(Cl)cc1 (stereo not given)	none
CC(C)C(O)(C#CCN1CCCCCC1)c1ccccc1 (stereo not given)	M1 antag 87
Cc1[nH]c2ccccc2c1/C=N/Nc1ccc([N+](=O)[O-])cc1	M1 ag 16, CHO-K1 Ca antag 34, M1 antag 35, CHO-K1 Ca ag 21
Cc1c(Cl)c([N+](=O)[O-])nn1CCCC(=O)Nc1c(C)n(C)n(-c2ccccc2)c1=O	M1 antag 66.9
CC(=O)Oc1ccc(C(=O)Nc2cccc(-c3nnc(-c4ccco4)o3)c2)cc1	CHO-K1 Ca ag 24
COc1ccc(CC2(CO)CCN(S(=O)(=O)c3sccc3C)CC2)cc1	none
CCC(=O)Nc1cccc(NC(=O)c2ccc(C)cc2Cl)c1	none
O=C(NCCCn1ccnc1)C1c2ccccc2Oc2ccccc21	M1 antag 23.6
O=C(NCc1ccccc1Cl)[C@H]1CCCN1C(=O)[C@H]1CCCN1C(=O)c1cccc2ccccc12	CHO-K1 Ca ag 16 (no result: CHRM1 PAM, M1 ag, M1 antag)
CSc1cccc(CN2CCC(Oc3cccc(C(=O)N4CCCC4)c3)CC2)c1	none
CN(Cc1cccs1)c1nc(-c2cccnc2)nc2ccccc12	M1 antag 35
c1ccc(CN2CCN(c3ncccn3)CC2)cc1	none
Cn1nc(C(C)(C)C)cc1N1C(=O)CCC1(C)C(=O)NC1CCCC1 (stereo not given)	none
COC(=O)c1ccc(C(=O)Nc2ccc(C(C)C)cc2N)cc1	none
CNCCCC1Sc2ccccc2Oc2ccccc21 (stereo not given)	M1 antag 33.1
C#CCN(C[C@H]1[C@H](OC(=O)NCc2ccccc2)[C@H](OC(=O)NCc2ccccc2)C[C@@H](C(=O)OC)[C@H]1C(=O)OC)S(=O)(=O)c1ccc(C)cc1	CHO-K1 Ca antag 38
CCOc1ccc(NS(=O)(=O)c2ccc(C(=O)NCc3ccccn3)cc2)cc1	M1 ag 27.9, CHO-K1 Ca ag 21.1
CCCc1cc(NCc2ccccn2)n2c(nc3ccccc32)c1C#N	CHO-K1 Ca ag 15
Cc1ccc(C(=O)NCC(c2ccc(F)cc2)N2CCOCC2)cc1 (stereo not given)	none
O=C(COC(=O)C1CC(=O)N(CCc2ccccc2)C1)c1ccc[nH]1 (stereo not given)	none
COc1ccc(C(=O)C2CCCN(Cc3ccc4nonc4c3)C2)cc1F (stereo not given)	none
Cc1cccc(C2N(c3ccc(F)cc3)C(=O)C3CCCN32)c1 (stereo not given)	CHO-K1 Ca antag 31
O=C(NNC(=S)NC(=O)c1ccco1)c1ccc(F)cc1	CHO-K1 Ca ag 23.9
O=[N+]([O-])c1cccc(/C(=N/N=C/c2ccccc2Br)C23CN4CN(CN(C4)C2)C3)c1	M1 antag 43
Cc1ccc(C(=O)OCC(=O)Nc2cc(Cl)ccc2C#N)o1	none
O=C(Cn1cnc(S(=O)(=O)N2CCOCC2)c1)Nc1ccc(OC(F)(F)F)cc1	none
Cc1ccc(NC(=O)C2CCN(S(=O)(=O)c3cccc4nonc34)CC2)cc1	none
CCCc1ncc(C(=O)c2ccc(OC)cc2)n1C	CHO-K1 Ca ag 19
N#CC1=C(N)OC2=C(CC/C2=C\c2ccccc2)C1c1ccccc1 (stereo not given)	M1 ag 18, CHO-K1 Ca antag 26, M1 antag 31, CHO-K1 Ca ag 21
